Out of some 360,000 compounds screened, about 290 (0.081%) were called active. For the sample, actives were picked, then their nearest neighbours and some compounds at random. A number with no mark means an inactive call. The call rests on the fitted dose curve; in most records, active means well fitted activation curve with a large enough effect; inconclusive means small, poorly fitted or top-dose-only effect; inactive means no such curve, though single readings can be large or run the other way.
Target: Rap guanine nucleotide exchange factor 4 (Homo sapiens) (UniProt Q8WZA2)
Sequence (Q8WZA2 whole entry, looked up): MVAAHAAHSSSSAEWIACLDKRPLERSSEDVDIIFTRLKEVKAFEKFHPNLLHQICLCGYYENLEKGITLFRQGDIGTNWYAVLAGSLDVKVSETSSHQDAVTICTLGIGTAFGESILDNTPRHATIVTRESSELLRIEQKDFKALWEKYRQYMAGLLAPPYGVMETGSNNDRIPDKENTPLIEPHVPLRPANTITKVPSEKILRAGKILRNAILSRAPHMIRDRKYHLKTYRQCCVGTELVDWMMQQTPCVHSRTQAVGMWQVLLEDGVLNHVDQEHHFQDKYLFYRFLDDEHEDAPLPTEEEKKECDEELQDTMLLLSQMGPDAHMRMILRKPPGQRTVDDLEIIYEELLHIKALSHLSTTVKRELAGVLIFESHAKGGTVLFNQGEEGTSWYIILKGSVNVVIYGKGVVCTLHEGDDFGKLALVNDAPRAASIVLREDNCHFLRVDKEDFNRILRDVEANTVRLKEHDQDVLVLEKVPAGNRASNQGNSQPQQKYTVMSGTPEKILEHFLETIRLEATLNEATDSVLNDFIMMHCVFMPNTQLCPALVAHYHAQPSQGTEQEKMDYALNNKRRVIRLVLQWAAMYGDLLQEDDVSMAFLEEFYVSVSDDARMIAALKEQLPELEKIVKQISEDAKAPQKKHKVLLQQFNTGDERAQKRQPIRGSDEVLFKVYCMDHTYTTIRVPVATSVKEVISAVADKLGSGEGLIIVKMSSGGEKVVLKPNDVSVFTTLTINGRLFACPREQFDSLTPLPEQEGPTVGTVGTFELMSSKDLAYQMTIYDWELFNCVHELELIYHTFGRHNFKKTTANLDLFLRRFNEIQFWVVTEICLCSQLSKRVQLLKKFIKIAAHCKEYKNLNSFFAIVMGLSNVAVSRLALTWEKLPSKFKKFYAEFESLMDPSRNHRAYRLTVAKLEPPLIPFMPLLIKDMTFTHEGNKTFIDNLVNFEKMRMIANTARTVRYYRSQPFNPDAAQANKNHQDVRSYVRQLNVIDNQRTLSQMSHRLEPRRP
Assay: qHTS for Agonist of cAMP-regulated guanine nucleotide exchange factor 4 (EPAC2): primary screen; further: nearly all actives have a fitted effect of over 50% in size
Conditions: biochemical qHTS; Potency: EPAC2 activation; series mostly up to 154 µM; activation: at the top concentration
Excerpt: In multi-cellular eukaryotic organisms, the effects of cAMP are transduced by two ubiquitously-expressed intracellular cAMP receptors, the classic protein kinase A/cAMP-dependent protein kinase (PKA/cAPK) and the more recently discovered exchange protein directly activated by cAMP/cAMP-regulated guanine nucleotide exchange factor (EPAC/cAMP-GEF). Both PKA and EPAC are ubiquitously expressed in all tissues, and an increase in intracellular cAMP levels will lead to the activation of both PKA and EPAC. Therefore, careful dissections of the individual role and relative contribution of EPAC and PKA within the overall cAMP signaling in various model systems are critical for further elucidating the mechanism of cAMP signaling. To date no EPAC-specific antagonists and agonist, as well as isoform-specific agonists have been reported, and developing EPAC-specific pharmacological probes to determine the physiological functions that EPAC play in the overall cAMP-mediated signaling remains a major challenge within the research field. Furthermore, identified regulators of EPAC may lead to new mechanism-based therapeutic strategies specifically targeting the EPAC / cAMP-signaling components as EPAC has been implicated to play important roles in major human pathological conditions such as diabetes, heart disease, and cancer.
This qHTS will be used to screen the Molecular Libraries Small Molecule Repository (MLSMR) as a concentration-titration series using the NCGC unique quantitative screening (qHTS) platform to find activators for EPAC2. In addition, this assay will also be used as a counterscreen for the EPAC1 qHTS. This fluorescent based assay is developed and validated for EPAC2 that measures exchange using EPAC effector Rap1 complex with BODIPY-GDP, a GDP analog with a tethered fluorophores. Activators are identified by monitoring the change in fluorescence signal as the exchanged free BODIPY-GDP has a reduced fluorescence compared to Rap1-bound BODIPY-GDP. […] in signal (activation) is the desired outcome for the EPAC2 agonist while no activity in this assay is desired for the EPAC1 agonist counterscreen.
[1] de Rooij, J., Zwartkruis, F. J., Verheijen, M. H., Cool, R. H., Nijman, S. M., Wittinghofer, A., and Bos, J.L. (1998) Nature 396, 474-477
[2] Kawasaki, H., Springett, G. M., Mochizuki, N., Toki, S., Nakaya, M., Matsuda, M., Housman, D. E., and Graybiel, A. M. (1998) Science 282, 2275-2279
NIH Chemical Genomics Center [NCGC]
NIH Molecular Libraries Probe Centers Network [MLPCN]
Assay Submitter (PI): Xiaodong Cheng, The University of Texas, Medical Branch
Briefly, three uL of reagents (100 nM EPAC2, 250 nM RAP1B-BODIPY-GDP, 50 uM GDP) were dispensed into a 1536-well Greiner black solid-bottom medium binding assay plate. Controls and test compounds (23 nL) were transferred to the plate via a Kalypsys pin tool equipped with a 1536-pin array. The plates were centrifuged at 1,000 rpm for 15 seconds followed by 5 minute incubation at room temperature. The assay plates were read at 5 minute intervals for 30 minutes in the ViewLux plate reader using 480nm excitation and 540nm emission filters. The results were normalized to the agonist positive control of 6.5 mM cAMP.
Potency means the concentration at half of the fitted maximal effect.

Row | Compound | Potency | activation [%]
1 | CC(=O)c1ccc(OC(NC(=O)Cc2ccccc2)C(Cl)(Cl)Cl)cc1 (stereo not given) |  | 6.08
2 | CC1C(=O)OC2CCN3CC=C(COC(=O)C(C)(O)C1(C)O)C23 (stereo not given) |  | -2.81
3 | CCc1nc2ccccc2c(=O)n1-c1cccc(OC)c1 |  | 1.81
4 | CSC1=NP(=S)(SC)N(C)c2nc3n(c21)CCC3 (stereo not given) |  | 9.22
5 | COc1cccc(N2C(=O)NC(=O)/C(=C\c3cn(C)c4ccccc34)C2=O)c1 | 100 µM (active) | 

Reference: PubChem BioAssay AID720711 (National Center for Advancing Translational Sciences (NCATS), 2013)
